Source: PubChem (National Center for Advancing Translational Sciences (NCATS))
In the library only some 9.3% were active in any assay of this set; here they are far more common.
ELG1 DNA repair – qHTS screen for small molecules that inhibit ELG1-dependent DNA repair in human embryonic kidney (HEK293T) cells expressing luciferase-tagged ELG1; HEK293T ELG1-luciferase reporter, luminescence, 16 h; DNA damage induced by 5-fluorouridine; Potency, µM (titrated, usually from 46.1 µM), for the others: at the highest dose activity change, negative = inhibition, usual class: inhibitors; actives 2.3% (n = 330,000); further: on the % scale 0 is the no-effect control and ±100 the full control effect; nearly all actives have a fitted effect of over 55% in size
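In this reporter screen, reduction of luminescence relative to DMSO vehicle indicated activity. Compounds and 5-fluorouridine were added together to 2,000 cells per well, incubated for 16 hr at 37 °C, then developed with ONE-Glo.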
NPC1 promoter act – qHTS Assay for NPC1 Promoter Activators | Huh7 NPC1 promoter luciferase reporter, 24 h | AID 485313, 2010 | Potency, µM (highest dose often 9.22 µM), for the others: top-dose activation, usual class: activators | actives 2.4% (n = 320,000); further: % of control where 0% means no effect; nearly all actives have a fitted effect of over 60% in size
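Huh7 cells stably carrying NPC1 promoter–luciferase, plated in Opti-MEM with 10% FBS for 2 h, were exposed to compound in DMSO for 24 h at 37 °C; luciferase reagent was added for 10 min and luminescence read.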
Rab9 prom act – qHTS Assay for Rab9 Promoter Activators; Potency, µM (titrated, usually from 9.22 µM), without a hit: at the highest dose activation, negative = inhibition, usual class: activators; actives 2.8% (n = 320,000); AID 485297, 2010; Huh7 Rab9 promoter-luciferase reporter, luminescence, 24 h; further: % of control where 0% means no effect; nearly all actives have a fitted effect of over 60% in size
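Steps: seed 1500 Huh7 Rab9-luc cells per well, rest 2 h at 37 °C; add compound in DMSO; incubate 24 h; add luciferase reagent, 10 min ambient; read luminescence.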
FLuc modulator – qHTS profiling assay for firefly luciferase inhibitor/activator using purifed enzyme and Km concentrations of substrates (counterscreen for miR-21 project); Luciferin 4-monooxygenase (Photinus pyralis), P08659; purified FLuc, Km substrates, luminescence inhibition; Potency, µM (highest dose often 57.5 µM), inactives show at the top dose activity change, negative = inhibition, usual class: inhibitors; actives 6.9% (n = 360,000); AID 588342, 2011;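 further: plate controls were vehicle for no effect and reference inhibitor for full effect; nearly all actives have a fitted effect of over 55% in size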
Target sequence (P08659 whole entry, looked up): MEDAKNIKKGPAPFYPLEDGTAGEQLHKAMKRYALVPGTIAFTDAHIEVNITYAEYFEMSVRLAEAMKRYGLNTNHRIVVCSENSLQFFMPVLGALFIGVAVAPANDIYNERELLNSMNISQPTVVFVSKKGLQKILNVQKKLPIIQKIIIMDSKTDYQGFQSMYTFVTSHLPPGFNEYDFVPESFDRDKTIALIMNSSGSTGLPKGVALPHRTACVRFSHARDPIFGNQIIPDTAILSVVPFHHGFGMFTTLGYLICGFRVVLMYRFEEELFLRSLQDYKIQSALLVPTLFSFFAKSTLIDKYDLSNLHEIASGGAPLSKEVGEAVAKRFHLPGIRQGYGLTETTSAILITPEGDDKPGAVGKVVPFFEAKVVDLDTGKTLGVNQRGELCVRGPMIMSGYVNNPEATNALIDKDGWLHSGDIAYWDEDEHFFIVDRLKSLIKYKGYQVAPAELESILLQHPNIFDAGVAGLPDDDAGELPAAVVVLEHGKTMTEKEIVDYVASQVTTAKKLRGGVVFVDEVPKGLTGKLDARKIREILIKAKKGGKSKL
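Purified P. pyralis luciferase (10nM final) with 10uM D-luciferin and 10uM ATP (Km levels) in 50mM Tris acetate pH 7.5, 10mM Mg acetate, 0.01% Tween-20, 0.05% BSA; qHTS 6-point titration, ~60 µM downward; luminescence read.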
ELG1 genotoxic – qHTS screen for small molecules that induce genotoxicity in human embryonic kidney (HEK293T) cells expressing luciferase-tagged ELG1; HEK293T ELG1-luciferase reporter, luminescence, 16 h; Potency, µM (doses to about 46 µM), for inactives: at the top dose activity change, positive = activation, usual class: activators; actives 1.3% (n = 330,000); AID 504466, 2011; further: % of control where 0% means no effect; nearly all actives have a fitted effect of over 60% in size
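Genotoxicity was scored as increased ELG1-luciferase reporter signal, measured by ONE-Glo luminescence (30 min, room temperature). Compound or vehicle exposure of the HEK293T reporter cells lasted 16 hr at 37°C.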
SMN2 splice up – qHTS Assay for Enhancers of SMN2 Splice Variant Expression | HEK293 SMN2-luciferase splicing reporter, luminescence, 30-36 h | Potency, µM (doses to about 46.1 µM), without a hit: top-dose activity change, positive = activation, actives largely listed as activators | actives 2.8% (n = 210,000); further: % of control where 0% means no effect; nearly all actives have a fitted effect of over 55% in size
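HEK293 cells carry an SMN2 […]–luciferase reporter in which exon 7 inclusion puts luciferase in frame. Cells were plated 10-12 h before compound addition, then incubated 30-36 h at 37C. ONE-Glo luminescence was read; sodium butyrate at 4.5 mM final served as control.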
Starred values were filed as active, the others as inactive; [ ] = dose if it differs, or a comment. The call rests on the fitted dose curve; in most records, active means well fitted curve in the direction sought with a large enough effect; inconclusive means small, poorly fitted or top-dose-only effect, or another doubt; inactive means no such curve, though single readings can be large; an effect the other way counts as inactive or inconclusive. Potency means the concentration at half of the fitted maximal effect.

Screening CC1(C)Cc2nc3sc4c(N(CCO)CCO)ncnc4c3cc2CO1 returned ELG1 DNA repair 0%, NPC1 promoter act 6%, Rab9 prom act 11%, FLuc modulator inconclusive, ELG1 genotoxic inconclusive and SMN2 splice up 19%.
`O=C(/C=C/c1ccc(Cl)cc1Cl)c1ccc[nH]1` gave ELG1 DNA repair inconclusive, NPC1 promoter act 13%, Rab9 prom act 22%, FLuc modulator 2.7µM*, ELG1 genotoxic inconclusive and SMN2 splice up 7%.
`c1cncc(CSc2ncnc3nc[nH]c23)c1` gave SMN2 splice up -4%[9.22 µM].
For CNc1nnc(-c2cccc(N(C)C)c2)s1 the results were ELG1 DNA repair inconclusive, NPC1 promoter act inconclusive, Rab9 prom act inconclusive, FLuc modulator 15µM*, ELG1 genotoxic 11µM* and SMN2 splice up 14µM*.
Screening CC[C@]1(O)C[C@@H]2CN(CCc3c([nH]c4ccccc34)[C@@](C(=O)OC)(c3cc4c(cc3OC)N(C)C3[C@]45CCN4CC=C[C@](CC)(C45)[C@@H](OC(C)=O)[C@]3(O)C(=O)OC)C2)C1 (some centres undefined) returned SMN2 splice up -28%.
For O=C(Nc1ccc([N+](=O)[O-])cn1)c1cccnc1 the results were ELG1 DNA repair -1%, NPC1 promoter act 0%, Rab9 prom act -6%, FLuc modulator -3% and ELG1 genotoxic 2%.
`Cc1ccc(-c2nc(C#N)c(NCC3CCCO3)o2)cc1` (centres undefined) gave ELG1 DNA repair inconclusive, NPC1 promoter act inconclusive, Rab9 prom act inconclusive, FLuc modulator 21µM*, ELG1 genotoxic inconclusive and SMN2 splice up 13µM*.
Screening CCc1ccc(NC(=O)Cc2ccc(NC3=NC4CS(=O)(=O)CC4S3)cc2)cc1 (centres undefined) returned ELG1 DNA repair 7%, NPC1 promoter act 0%, Rab9 prom act 12%, FLuc modulator inconclusive and ELG1 genotoxic 8%.
Screening O=C(OCc1nc2ccccc2s1)C1CCN(C2=NS(=O)(=O)c3ccccc32)CC1 returned ELG1 DNA repair inconclusive, NPC1 promoter act 7%, Rab9 prom act inconclusive, FLuc modulator 11µM*, ELG1 genotoxic inconclusive and SMN2 splice up 18%.
For C/C(=N\OC(=O)c1ccc(Cl)cc1)c1sc(-c2ccccc2)nc1C the results were ELG1 DNA repair inconclusive, NPC1 promoter act 4µM*, Rab9 prom act 4µM*, FLuc modulator 4%, ELG1 genotoxic inconclusive and SMN2 splice up inconclusive.
`COc1ccc(CNC(=O)C(c2ccco2)N(C(=O)Cc2cccs2)c2cccnc2)cc1` (centres undefined) gave ELG1 DNA repair -17%, NPC1 promoter act 9%, Rab9 prom act 1%, FLuc modulator 2% and ELG1 genotoxic -9%.
`CCOC(=O)Cc1csc(NC(=O)COc2ccc(N(C)S(=O)(=O)c3cccs3)cc2)n1` gave ELG1 DNA repair 18µM*, NPC1 promoter act -3%, Rab9 prom act -6%, FLuc modulator 0%, ELG1 genotoxic -15% and SMN2 splice up -27%.
For CCc1c(C)nc(SCC(N)=O)c(C#N)c1C the results were ELG1 DNA repair -8%, NPC1 promoter act 0%, Rab9 prom act 7%, FLuc modulator 4%, ELG1 genotoxic 0% and SMN2 splice up 2%.
Screening COc1ccc2[nH]c(-c3ccccc3)cc2c1 returned ELG1 DNA repair inconclusive, NPC1 promoter act 1.6µM*, Rab9 prom act 0.89µM*, FLuc modulator 6µM* and ELG1 genotoxic inconclusive.
For CN(C)c1ccc(N=NS(=O)(=O)O)cc1 the results were SMN2 splice up 19%.
For Cc1ccc(C)c(OCCn2c(C3CC(=O)N(Cc4ccc(F)cc4)C3)nc3ccccc32)c1 (centres undefined) the results were FLuc modulator -7%.
`CN(C)c1ccc(C(=O)/C=C/c2ccc(Br)cc2)cc1` gave ELG1 DNA repair inconclusive, NPC1 promoter act 25%, Rab9 prom act 27%, FLuc modulator 1.7µM*, ELG1 genotoxic 13% and SMN2 splice up 7%.
COc1ccc(N2CCN(C(=O)c3cc(-c4cc(OC)ccc4OC)nc4ccccc34)CC2)cc1 was read as ELG1 DNA repair 7.3µM*, NPC1 promoter act -4%, Rab9 prom act -2%, FLuc modulator 1% and ELG1 genotoxic -15%.
For Cc1ccc(C(=O)OCC(=O)NCc2cccc(Cl)c2)cc1S(=O)(=O)N1CCCCC1 the results were ELG1 DNA repair inconclusive, NPC1 promoter act -4%, Rab9 prom act -5%, FLuc modulator -13% and ELG1 genotoxic -5%.
Screening COC(=O)C[C@H](NC(=O)Cn1cnc2c(SC)nc(N)nc21)C(=O)OC returned ELG1 DNA repair 12% and ELG1 genotoxic 3%.
Screening CCOc1ccccc1N1CCN(c2ncnc3scc(-c4ccc(OC)cc4)c23)CC1 returned ELG1 DNA repair 15µM*, NPC1 promoter act -3%, Rab9 prom act 7%, FLuc modulator -1% and ELG1 genotoxic -34%.
`O=C(c1cc2cc(Br)ccc2o1)N1CCN(c2ccccc2)CC1` gave ELG1 DNA repair inconclusive, NPC1 promoter act -1%, Rab9 prom act -1%, FLuc modulator 19µM* and ELG1 genotoxic inconclusive.
For NC(=O)c1ccccc1N/C=C/C(=O)c1cccs1 the results were ELG1 DNA repair inconclusive, NPC1 promoter act 1.8µM*, Rab9 prom act 0.89µM*, FLuc modulator 2.7µM*, ELG1 genotoxic 2.1µM* and SMN2 splice up 7.1µM*.
CCC(=O)Nc1cccc(NC(=O)c2ccc(C)cc2Cl)c1 was read as ELG1 DNA repair inconclusive, NPC1 promoter act 21%, Rab9 prom act inconclusive, FLuc modulator 19µM*, ELG1 genotoxic 4% and SMN2 splice up 28%.
`Cc1ccc2c(c1)COc1c3ccc(C(=O)N4CCOCC4)cc3nn1-2` gave ELG1 DNA repair inconclusive, NPC1 promoter act 2.5µM*, Rab9 prom act 1.6µM*, FLuc modulator 9.5µM* and ELG1 genotoxic 16µM*.
For O=C(c1ccc2c(c1)N(Cc1ccccc1)C(=O)c1ccccc1S2(=O)=O)N1CCCCCC1 the results were FLuc modulator 2% and SMN2 splice up 6%.
Screening CCOc1ccc(C(=O)c2oc3ccccc3c2NC(=O)c2cc(-c3ccccc3)on2)cc1 returned FLuc modulator 0%.
`Cc1cccc(Nc2nnc(SCc3cc(=O)n4cc(C)ccc4n3)s2)c1` gave ELG1 DNA repair inconclusive, NPC1 promoter act -1%, Rab9 prom act 0%, FLuc modulator -5%, ELG1 genotoxic -11% and SMN2 splice up -10%.
For CN(C)C(=O)C(Sc1ccc(S(=O)(=O)N2CCCC2)cn1)c1ccccc1 (centres undefined) the results were ELG1 DNA repair -1%, NPC1 promoter act 1%, Rab9 prom act 3% and ELG1 genotoxic -1%.
